# Data: ChEMBL document CHEMBL1961873, “Compounds: GSK PKIS; Assays: Nanosyn kinase panel” (2012)
# Columns and labels:
# [1] = target: RAC-alpha serine/threonine-protein kinase (Homo sapiens) (UniProt P31749); details: at 0.1 µM
# [2] = target: RAC-alpha serine/threonine-protein kinase (Homo sapiens) (UniProt P31749); details: at 1 µM
# [3] = target: RAC-beta serine/threonine-protein kinase (Homo sapiens) (UniProt P31751); details: at 0.1 µM
# [4] = target: RAC-beta serine/threonine-protein kinase (Homo sapiens) (UniProt P31751); details: at 1 µM
# [5] = target: RAC-gamma serine/threonine-protein kinase (Homo sapiens) (UniProt Q9Y243); details: at 0.1 µM
# RAC-gamma serine/threonine-protein kinase (Homo sapiens), sequence (Q9Y243 whole entry): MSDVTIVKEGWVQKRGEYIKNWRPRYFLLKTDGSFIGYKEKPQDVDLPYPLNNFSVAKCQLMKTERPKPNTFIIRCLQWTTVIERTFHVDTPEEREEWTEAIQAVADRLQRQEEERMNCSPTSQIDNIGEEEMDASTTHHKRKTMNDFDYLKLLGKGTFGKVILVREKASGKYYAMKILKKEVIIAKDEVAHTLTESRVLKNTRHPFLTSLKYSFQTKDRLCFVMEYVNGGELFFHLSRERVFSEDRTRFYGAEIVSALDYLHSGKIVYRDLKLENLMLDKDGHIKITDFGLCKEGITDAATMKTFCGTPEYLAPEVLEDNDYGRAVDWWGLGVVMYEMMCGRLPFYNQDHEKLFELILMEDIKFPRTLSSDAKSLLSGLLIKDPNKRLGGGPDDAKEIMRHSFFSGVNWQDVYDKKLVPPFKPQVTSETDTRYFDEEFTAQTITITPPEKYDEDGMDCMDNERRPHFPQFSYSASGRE
# [6] = target: RAC-gamma serine/threonine-protein kinase (Homo sapiens) (UniProt Q9Y243); details: at 1 µM
# [7] = target: G protein-coupled receptor kinase 6 (Homo sapiens) (UniProt P43250); details: at 0.1 µM
# [8] = target: G protein-coupled receptor kinase 6 (Homo sapiens) (UniProt P43250); details: at 1 µM
# [9] = target: T1, Rhodopsin kinase GRK7 (Homo sapiens) (UniProt Q8WTQ7); details: at 0.1 µM
# T1 sequence (whole entry): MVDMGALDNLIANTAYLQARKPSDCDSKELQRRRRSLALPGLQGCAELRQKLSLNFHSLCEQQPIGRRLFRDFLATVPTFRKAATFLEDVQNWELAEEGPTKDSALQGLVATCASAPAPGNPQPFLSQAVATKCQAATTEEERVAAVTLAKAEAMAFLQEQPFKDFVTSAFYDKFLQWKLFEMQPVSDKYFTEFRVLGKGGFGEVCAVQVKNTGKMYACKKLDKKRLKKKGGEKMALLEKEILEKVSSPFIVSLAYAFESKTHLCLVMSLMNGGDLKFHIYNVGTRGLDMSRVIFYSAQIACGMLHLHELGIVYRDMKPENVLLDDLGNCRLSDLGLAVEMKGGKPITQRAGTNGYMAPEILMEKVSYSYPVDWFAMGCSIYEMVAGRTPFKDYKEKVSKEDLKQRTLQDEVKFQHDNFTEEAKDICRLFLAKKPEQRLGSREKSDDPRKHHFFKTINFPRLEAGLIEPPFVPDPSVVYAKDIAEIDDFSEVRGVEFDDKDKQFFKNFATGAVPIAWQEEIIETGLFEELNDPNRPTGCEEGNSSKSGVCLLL
# [10] = target: T1, Rhodopsin kinase GRK7 (Homo sapiens); details: at 1 µM
# [11] = target: Serine/threonine-protein kinase MRCK alpha (Homo sapiens) (UniProt Q5VT25); details: at 0.1 µM
# [12] = target: Serine/threonine-protein kinase MRCK alpha (Homo sapiens) (UniProt Q5VT25); details: at 1 µM
# [13] = target: Serine/threonine-protein kinase MRCK beta (Homo sapiens) (UniProt Q9Y5S2); details: at 0.1 µM
# Serine/threonine-protein kinase MRCK beta (Homo sapiens), sequence (Q9Y5S2 whole entry): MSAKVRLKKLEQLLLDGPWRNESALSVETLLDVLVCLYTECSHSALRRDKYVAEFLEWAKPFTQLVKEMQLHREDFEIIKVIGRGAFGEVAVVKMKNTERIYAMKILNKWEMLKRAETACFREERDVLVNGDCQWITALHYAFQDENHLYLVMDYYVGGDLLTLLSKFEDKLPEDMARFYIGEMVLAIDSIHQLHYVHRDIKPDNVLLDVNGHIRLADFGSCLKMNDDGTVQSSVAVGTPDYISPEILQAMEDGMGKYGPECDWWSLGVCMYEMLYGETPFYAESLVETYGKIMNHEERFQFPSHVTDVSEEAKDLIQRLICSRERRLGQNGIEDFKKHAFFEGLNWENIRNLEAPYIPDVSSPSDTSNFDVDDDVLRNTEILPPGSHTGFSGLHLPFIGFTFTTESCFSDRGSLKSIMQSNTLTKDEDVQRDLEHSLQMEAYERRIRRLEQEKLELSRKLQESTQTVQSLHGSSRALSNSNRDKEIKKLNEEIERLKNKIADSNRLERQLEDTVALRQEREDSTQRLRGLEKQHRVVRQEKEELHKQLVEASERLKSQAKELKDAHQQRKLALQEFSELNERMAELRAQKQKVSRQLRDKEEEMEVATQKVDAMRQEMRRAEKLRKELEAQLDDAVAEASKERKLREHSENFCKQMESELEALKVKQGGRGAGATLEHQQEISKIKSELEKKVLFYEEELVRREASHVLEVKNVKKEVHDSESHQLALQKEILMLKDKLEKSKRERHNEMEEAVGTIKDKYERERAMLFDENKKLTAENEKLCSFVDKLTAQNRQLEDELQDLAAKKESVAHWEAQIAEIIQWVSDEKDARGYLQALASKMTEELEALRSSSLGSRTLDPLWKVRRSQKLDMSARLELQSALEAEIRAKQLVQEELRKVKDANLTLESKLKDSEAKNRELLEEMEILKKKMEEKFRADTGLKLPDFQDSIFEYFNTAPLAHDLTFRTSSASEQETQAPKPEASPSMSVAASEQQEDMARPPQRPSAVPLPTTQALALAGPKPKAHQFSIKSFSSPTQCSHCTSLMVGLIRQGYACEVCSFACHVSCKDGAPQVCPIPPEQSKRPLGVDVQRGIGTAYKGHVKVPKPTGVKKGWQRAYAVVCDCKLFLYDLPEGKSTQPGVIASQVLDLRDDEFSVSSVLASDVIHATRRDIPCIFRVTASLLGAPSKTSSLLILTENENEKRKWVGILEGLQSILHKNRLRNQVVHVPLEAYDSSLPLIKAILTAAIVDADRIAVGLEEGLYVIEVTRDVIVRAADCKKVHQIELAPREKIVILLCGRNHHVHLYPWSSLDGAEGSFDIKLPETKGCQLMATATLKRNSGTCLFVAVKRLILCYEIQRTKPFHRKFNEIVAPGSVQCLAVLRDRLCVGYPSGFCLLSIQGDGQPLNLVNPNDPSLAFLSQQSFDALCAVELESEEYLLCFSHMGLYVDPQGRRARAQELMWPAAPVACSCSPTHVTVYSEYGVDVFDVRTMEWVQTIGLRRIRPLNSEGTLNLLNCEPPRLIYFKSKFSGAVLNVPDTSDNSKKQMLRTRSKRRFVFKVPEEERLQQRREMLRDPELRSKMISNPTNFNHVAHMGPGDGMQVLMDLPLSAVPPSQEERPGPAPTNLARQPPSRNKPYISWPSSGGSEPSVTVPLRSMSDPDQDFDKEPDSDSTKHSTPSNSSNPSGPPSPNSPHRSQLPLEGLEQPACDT
# [14] = target: Serine/threonine-protein kinase MRCK beta (Homo sapiens) (UniProt Q9Y5S2); details: at 1 µM
# [15] = target: Ribosomal protein S6 kinase alpha-5 (Homo sapiens) (UniProt O75582); details: at 0.1 µM
# Ribosomal protein S6 kinase alpha-5 (Homo sapiens), sequence (O75582 whole entry, looked up): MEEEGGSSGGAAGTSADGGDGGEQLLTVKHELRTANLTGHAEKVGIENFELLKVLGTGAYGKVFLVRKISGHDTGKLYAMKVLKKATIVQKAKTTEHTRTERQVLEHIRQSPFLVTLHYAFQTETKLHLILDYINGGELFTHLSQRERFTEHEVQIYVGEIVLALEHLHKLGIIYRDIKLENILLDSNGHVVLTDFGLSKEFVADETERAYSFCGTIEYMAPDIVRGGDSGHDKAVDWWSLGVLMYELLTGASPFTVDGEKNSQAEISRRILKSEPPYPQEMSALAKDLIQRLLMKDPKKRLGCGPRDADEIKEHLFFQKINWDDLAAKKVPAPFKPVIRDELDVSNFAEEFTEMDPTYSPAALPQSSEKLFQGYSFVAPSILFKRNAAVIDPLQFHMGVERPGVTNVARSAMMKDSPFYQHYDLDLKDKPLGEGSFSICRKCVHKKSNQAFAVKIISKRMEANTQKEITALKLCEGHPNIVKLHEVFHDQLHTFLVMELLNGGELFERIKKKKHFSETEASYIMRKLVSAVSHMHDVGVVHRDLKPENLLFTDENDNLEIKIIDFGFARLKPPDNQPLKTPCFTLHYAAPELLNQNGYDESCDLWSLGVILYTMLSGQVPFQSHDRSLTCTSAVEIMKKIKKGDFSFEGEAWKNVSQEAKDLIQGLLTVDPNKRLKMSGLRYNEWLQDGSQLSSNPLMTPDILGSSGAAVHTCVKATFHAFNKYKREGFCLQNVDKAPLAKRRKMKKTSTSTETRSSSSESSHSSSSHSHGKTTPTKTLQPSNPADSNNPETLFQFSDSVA
# [16] = target: Ribosomal protein S6 kinase alpha-5 (Homo sapiens) (UniProt O75582); details: at 1 µM
# [17] = target: Ribosomal protein S6 kinase alpha-4 (Homo sapiens) (UniProt O75676); details: at 0.1 µM
# Ribosomal protein S6 kinase alpha-4 (Homo sapiens), sequence (O75676 whole entry, looked up): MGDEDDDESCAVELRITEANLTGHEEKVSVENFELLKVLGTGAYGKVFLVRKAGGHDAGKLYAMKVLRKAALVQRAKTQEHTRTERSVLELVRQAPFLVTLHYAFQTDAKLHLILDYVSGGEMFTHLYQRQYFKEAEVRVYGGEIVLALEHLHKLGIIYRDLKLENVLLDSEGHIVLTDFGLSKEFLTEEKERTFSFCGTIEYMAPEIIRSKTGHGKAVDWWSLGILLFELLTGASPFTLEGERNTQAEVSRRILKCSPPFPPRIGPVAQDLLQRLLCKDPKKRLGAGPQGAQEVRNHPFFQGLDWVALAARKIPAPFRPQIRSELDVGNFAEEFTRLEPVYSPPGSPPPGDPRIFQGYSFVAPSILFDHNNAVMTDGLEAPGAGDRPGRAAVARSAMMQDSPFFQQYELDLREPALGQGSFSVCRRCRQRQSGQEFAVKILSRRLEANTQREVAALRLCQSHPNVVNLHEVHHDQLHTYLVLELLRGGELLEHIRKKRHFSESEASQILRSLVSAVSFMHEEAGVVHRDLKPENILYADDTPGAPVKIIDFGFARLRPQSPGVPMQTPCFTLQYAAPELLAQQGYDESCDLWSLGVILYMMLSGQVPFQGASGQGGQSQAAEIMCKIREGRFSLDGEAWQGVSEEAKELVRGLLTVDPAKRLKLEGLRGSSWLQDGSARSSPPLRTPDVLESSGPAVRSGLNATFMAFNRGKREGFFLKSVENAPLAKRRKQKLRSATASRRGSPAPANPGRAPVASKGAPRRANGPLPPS
# [18] = target: Ribosomal protein S6 kinase alpha-4 (Homo sapiens) (UniProt O75676); details: at 1 µM
# [19] = target: Ribosomal protein S6 kinase beta-1 (Homo sapiens) (UniProt P23443); details: at 0.1 µM
# Ribosomal protein S6 kinase beta-1 (Homo sapiens), sequence (P23443 whole entry, looked up): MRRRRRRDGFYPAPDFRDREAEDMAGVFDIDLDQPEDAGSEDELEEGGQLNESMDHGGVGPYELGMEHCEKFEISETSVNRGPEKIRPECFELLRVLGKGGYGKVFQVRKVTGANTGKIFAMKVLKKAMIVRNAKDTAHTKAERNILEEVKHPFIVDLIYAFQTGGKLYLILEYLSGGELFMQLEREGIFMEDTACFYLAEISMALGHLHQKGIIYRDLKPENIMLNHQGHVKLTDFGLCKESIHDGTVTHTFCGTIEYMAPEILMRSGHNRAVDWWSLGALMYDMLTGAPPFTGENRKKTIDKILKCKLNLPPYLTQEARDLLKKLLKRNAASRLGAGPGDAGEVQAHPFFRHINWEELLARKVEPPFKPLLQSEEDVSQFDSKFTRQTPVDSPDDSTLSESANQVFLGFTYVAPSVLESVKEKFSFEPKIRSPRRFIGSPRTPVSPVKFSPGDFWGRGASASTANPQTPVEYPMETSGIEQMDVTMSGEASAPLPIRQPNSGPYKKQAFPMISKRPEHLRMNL
# [20] = target: Ribosomal protein S6 kinase beta-1 (Homo sapiens) (UniProt P23443); details: at 1 µM
# RAC-alpha serine/threonine-protein kinase (Homo sapiens), sequence (P31749 whole entry): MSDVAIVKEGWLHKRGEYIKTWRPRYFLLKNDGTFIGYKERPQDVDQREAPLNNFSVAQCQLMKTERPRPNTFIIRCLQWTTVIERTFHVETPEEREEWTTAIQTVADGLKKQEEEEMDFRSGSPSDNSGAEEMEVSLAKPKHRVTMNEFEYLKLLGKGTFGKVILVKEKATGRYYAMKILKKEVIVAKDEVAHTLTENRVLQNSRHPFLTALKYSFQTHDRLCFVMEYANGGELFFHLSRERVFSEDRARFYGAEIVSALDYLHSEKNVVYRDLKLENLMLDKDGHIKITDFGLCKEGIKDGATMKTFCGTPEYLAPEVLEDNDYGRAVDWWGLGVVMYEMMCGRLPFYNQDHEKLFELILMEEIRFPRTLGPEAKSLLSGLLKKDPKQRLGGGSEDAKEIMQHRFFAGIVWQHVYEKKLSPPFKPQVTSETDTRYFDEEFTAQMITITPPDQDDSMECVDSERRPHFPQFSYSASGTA
compound,measurement,setting,value
COc1ccc(-c2ccncc2)cc1C(N)=O,inhibition,[1],0.88%
same,inhibition,[2],-0.34%
same,inhibition,[3],0.41%
same,inhibition,[4],2.06%
same,inhibition,[5],1.15%
same,inhibition,[6],2.9%
same,inhibition,[7],5.49%
same,inhibition,[8],5.53%
same,inhibition,[9],9.86%
same,inhibition,[10],2.23%
same,inhibition,[11],3.16%
same,inhibition,[12],6.38%
same,inhibition,[13],-0.49%
same,inhibition,[14],2.83%
same,inhibition,[15],9.33%
same,inhibition,[16],10.5%
same,inhibition,[17],2.85%
same,inhibition,[18],5.28%
same,inhibition,[19],1.79%
same,inhibition,[20],4.79%
Nc1nc(-c2ccccn2)c(-c2ccc3ncccc3n2)s1,inhibition,[1],0.97%
same,inhibition,[2],0.96%
same,inhibition,[3],1.1%
same,inhibition,[4],1.5%
same,inhibition,[5],1.6%
same,inhibition,[6],1.17%
same,inhibition,[7],5.73%
same,inhibition,[8],1.87%
same,inhibition,[9],1.26%
same,inhibition,[10],-0.58%
same,inhibition,[11],0.29%
same,inhibition,[12],-0.21%
same,inhibition,[13],-1.45%
same,inhibition,[14],0.91%
same,inhibition,[15],2.65%
same,inhibition,[16],4.51%
same,inhibition,[17],1.3%
same,inhibition,[18],3.24%
same,inhibition,[19],0.7%
same,inhibition,[20],1.17%
COC(=O)Nc1nc2cc(Oc3cccc(NC(=O)Nc4cc(C(F)(F)F)ccc4F)c3)ccc2[nH]1,inhibition,[1],0.52%
same,inhibition,[2],0.1%
same,inhibition,[3],-0.46%
same,inhibition,[4],-0.62%
same,inhibition,[5],0.98%
same,inhibition,[6],1.83%
same,inhibition,[7],2.28%
same,inhibition,[8],0.3%
same,inhibition,[9],-2.92%
same,inhibition,[10],1.74%
same,inhibition,[11],0.87%
same,inhibition,[12],0.69%
same,inhibition,[13],-0.19%
same,inhibition,[14],2.03%
same,inhibition,[15],0.09%
same,inhibition,[16],1.11%
same,inhibition,[17],-0.69%
same,inhibition,[18],1.7%
same,inhibition,[19],-0.07%
same,inhibition,[20],1.88%
NC(=O)c1ccc(-c2nc(-c3ccccn3)c(-c3ccc4c(c3)OCO4)[nH]2)cc1,inhibition,[1],0.43%
same,inhibition,[2],0.86%
same,inhibition,[3],1.27%
same,inhibition,[4],1.16%
same,inhibition,[5],0.75%
same,inhibition,[6],0.48%
same,inhibition,[7],0.64%
same,inhibition,[8],5.54%
same,inhibition,[9],1.63%
same,inhibition,[10],6.3%
same,inhibition,[11],0.14%
same,inhibition,[12],2.49%
same,inhibition,[13],1.08%
same,inhibition,[14],0.59%
same,inhibition,[15],1.5%
same,inhibition,[16],1.56%
same,inhibition,[17],2.14%
same,inhibition,[18],4.23%
same,inhibition,[19],1.26%
same,inhibition,[20],2.46%
CCn1c(-c2nonc2N)nc2c(C#CC(C)(C)O)nc(CN3CCCC3)cc21,inhibition,[1],8.37%
same,inhibition,[2],54.9%
same,inhibition,[3],10%
same,inhibition,[4],55.5%
same,inhibition,[5],18.8%
same,inhibition,[6],78.7%
same,inhibition,[7],-2.28%
same,inhibition,[8],-0.02%
same,inhibition,[9],-4.34%
same,inhibition,[10],3.4%
same,inhibition,[11],2.53%
same,inhibition,[12],0.11%
same,inhibition,[13],1.98%
same,inhibition,[14],4.91%
same,inhibition,[15],0.29%
same,inhibition,[16],3.07%
same,inhibition,[17],2%
same,inhibition,[18],6.06%
same,inhibition,[19],0.33%
same,inhibition,[20],1.37%
CN1CCC(C(=O)Nc2n[nH]c3nnc(-c4ccccc4)cc23)CC1,inhibition,[1],0.8%
same,inhibition,[2],0.53%
same,inhibition,[3],3.48%
same,inhibition,[4],1.57%
same,inhibition,[5],2.3%
same,inhibition,[6],2.79%
same,inhibition,[7],7.16%
same,inhibition,[8],14.5%
same,inhibition,[9],7.52%
same,inhibition,[10],15.6%
same,inhibition,[11],0.2%
same,inhibition,[12],2.63%
same,inhibition,[13],-0.23%
same,inhibition,[14],0.78%
same,inhibition,[15],-1.68%
same,inhibition,[16],-1.22%
same,inhibition,[17],2.89%
same,inhibition,[18],4.31%
same,inhibition,[19],1.63%
same,inhibition,[20],2.47%
CCCN1CCC(Oc2cc(Nc3nc(Nc4cccc(F)c4C(N)=O)c4cc[nH]c4n3)c(OC)cc2Cl)CC1,inhibition,[1],0.07%
same,inhibition,[2],1.83%
same,inhibition,[3],1.14%
same,inhibition,[4],2.04%
same,inhibition,[5],1.42%
same,inhibition,[6],1.06%
same,inhibition,[7],1.2%
same,inhibition,[8],1.87%
same,inhibition,[9],3.39%
same,inhibition,[10],7.39%
same,inhibition,[11],0.81%
same,inhibition,[12],-1.24%
same,inhibition,[13],1.36%
same,inhibition,[14],2.2%
same,inhibition,[15],1.01%
same,inhibition,[16],3.87%
same,inhibition,[17],1.03%
same,inhibition,[18],1.99%
same,inhibition,[19],-0.03%
same,inhibition,[20],1.36%
CCn1c(-c2nonc2N)nc2cnc(Oc3cccc(NC(=O)c4ccc(OCCN5CCOCC5)cc4)c3)cc21,inhibition,[1],1.6%
same,inhibition,[2],7.87%
same,inhibition,[3],2.69%
same,inhibition,[4],7.74%
same,inhibition,[5],2.01%
same,inhibition,[6],7.9%
same,inhibition,[7],6.32%
same,inhibition,[8],9.42%
same,inhibition,[9],1.38%
same,inhibition,[10],9.5%
same,inhibition,[11],6.6%
same,inhibition,[12],42.3%
same,inhibition,[13],17.8%
same,inhibition,[14],59%
same,inhibition,[15],66.8%
same,inhibition,[16],78.1%
same,inhibition,[17],56.7%
same,inhibition,[18],76.7%
same,inhibition,[19],84.6%
same,inhibition,[20],93%
COc1cccc(-n2ncc3c(N/N=C/c4cccc(F)c4)ncnc32)c1,inhibition,[1],-2.98%
same,inhibition,[2],-3.97%
same,inhibition,[3],-2.03%
same,inhibition,[4],-2.75%
same,inhibition,[5],-1.82%
same,inhibition,[6],-1.99%
same,inhibition,[7],3.44%
same,inhibition,[8],0.12%
same,inhibition,[9],1.93%
same,inhibition,[10],10.3%
same,inhibition,[11],0.1%
same,inhibition,[12],-0.68%
same,inhibition,[13],1.2%
same,inhibition,[14],0.38%
same,inhibition,[15],0.41%
same,inhibition,[16],-0.25%
same,inhibition,[17],2.4%
same,inhibition,[18],2.89%
same,inhibition,[19],0.65%
same,inhibition,[20],2.01%
CCn1c(-c2nonc2N)nc2ccncc21,inhibition,[1],0.31%
same,inhibition,[2],0.51%
same,inhibition,[3],0.98%
same,inhibition,[4],1.01%
same,inhibition,[5],-0.4%
same,inhibition,[6],-0.73%
same,inhibition,[7],0.85%
same,inhibition,[8],-3.7%
same,inhibition,[9],0.19%
same,inhibition,[10],2.02%
same,inhibition,[11],1.72%
same,inhibition,[12],1.13%
same,inhibition,[13],0.86%
same,inhibition,[14],0.41%
same,inhibition,[15],1.63%
same,inhibition,[16],2.9%
same,inhibition,[17],0.33%
same,inhibition,[18],2.82%
same,inhibition,[19],1.28%
same,inhibition,[20],3.8%
[O-][S+]1CCN(Cc2ccc(-c3ccc4ncnc(Nc5ccc(OCc6ccccc6)c(F)c5)c4c3)o2)CC1,inhibition,[1],0.83%
same,inhibition,[2],-0.19%
same,inhibition,[3],2.53%
same,inhibition,[4],0.9%
same,inhibition,[5],0.99%
same,inhibition,[6],1.21%
same,inhibition,[7],3.78%
same,inhibition,[8],-2.01%
same,inhibition,[9],1.86%
same,inhibition,[10],-0.58%
same,inhibition,[11],0.13%
same,inhibition,[12],-0.47%
same,inhibition,[13],-0.5%
same,inhibition,[14],0.8%
same,inhibition,[15],1.59%
same,inhibition,[16],1.41%
same,inhibition,[17],-0.07%
same,inhibition,[18],2.42%
same,inhibition,[19],0.52%
same,inhibition,[20],0.86%
O=C(Nc1n[nH]c2nc(-c3ccco3)c(Br)cc12)C1CC1,inhibition,[1],0.59%
same,inhibition,[2],0.53%
same,inhibition,[3],2.1%
same,inhibition,[4],2.15%
same,inhibition,[5],0.47%
same,inhibition,[6],1.46%
same,inhibition,[7],-0.71%
same,inhibition,[8],-0.55%
same,inhibition,[9],3.55%
same,inhibition,[10],4.09%
same,inhibition,[11],0.4%
same,inhibition,[12],-0.6%
same,inhibition,[13],1.27%
same,inhibition,[14],0.57%
same,inhibition,[15],3.55%
same,inhibition,[16],1.89%
same,inhibition,[17],0.7%
same,inhibition,[18],2.64%
same,inhibition,[19],1.19%
same,inhibition,[20],2.07%
Fc1cccc(COc2ccc(Nc3ncnc4sc(-c5cccs5)cc34)cc2Cl)c1,inhibition,[1],0.07%
same,inhibition,[2],-0.67%
same,inhibition,[3],-0.49%
same,inhibition,[4],0.01%
same,inhibition,[5],0.23%
same,inhibition,[6],1.25%
same,inhibition,[7],1.48%
same,inhibition,[8],1.31%
same,inhibition,[9],7.27%
same,inhibition,[10],-0.21%
same,inhibition,[11],1.75%
same,inhibition,[12],2.49%
same,inhibition,[13],1.14%
same,inhibition,[14],1.28%
same,inhibition,[15],-5.35%
same,inhibition,[16],-7.37%
same,inhibition,[17],1.59%
same,inhibition,[18],1.29%
same,inhibition,[19],-0.02%
same,inhibition,[20],0.68%
